According to the supplement of paper PMC10849652:
Of roughly 7,900 targets only a part is listed; those with a hit were picked by preference. About 0.6% of all pairs of compound and target were hits.

Tests used:
Assay in all cases: log2 fold change, soluble protein after heating vs DMSO (PISA); higher = thermal stabilisation; K562 cells, 10 uM, 30 min; active = over 0.2 and 3.5 SD of the protein, either way, in both replicates (recomputed)
saracatinib = compound: CN1CCN(CCOc2cc(OC3CCOCC3)c3c(Nc4c(Cl)ccc5c4OCO5)ncnc3c2)CC1 [saracatinib]
How it was run: (§1)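 K562 cells (2×10^6 cells/mL) were treated with 10 μM compound for 30 min, and aliquots were heated for 3 min over 48°C-58°C. Pooled aliquots were extracted in PBS with 0.5% NP-40 at 4°C, and the supernatant after 21,000xg for 90 min was measured by TMTpro 16plex LC-MS/MS with channel sums equalised. Reported thermal stability, relative to control samples and from duplicates, is a log2 fold change.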

sotrastaurin = compound: CN1CCN(c2nc(C3=C(c4c[nH]c5ccccc45)C(=O)NC3=O)c3ccccc3n2)CC1 [sotrastaurin]
How it was run: as §1

alvocidib = compound: CN1CC[C@H](c2c(O)cc(O)c3c(=O)cc(-c4ccccc4Cl)oc23)[C@H](O)C1 [alvocidib]
How it was run: as §1

Tubastatin A = compound: CN1CCc2c(c3ccccc3n2Cc2ccc(C(=O)NO)cc2)C1 [Tubastatin A]
How it was run: as §1

[1] = compound: CNC(=O)C1=CC=CC=C1NC2=NC(=NC=C2Cl)NC3=C(C=C(C=C3)N4CCOCC4)OC
How it was run: as §1

defactinib = compound: CNC(=O)c1ccc(Nc2ncc(C(F)(F)F)c(NCc3nccnc3N(C)S(C)(=O)=O)n2)cc1 [defactinib]
How it was run: as §1

rucaparib = compound: CNCc1ccc(-c2[nH]c3cc(F)cc4c3c2CCNC4=O)cc1 [rucaparib]
How it was run: as §1

[2] = compound: CNc1nc(-c2ccc3c(N)n[nH]c3c2)cc(N2C[C@@H](C(=O)NC3CCCCC3)CC[C@H]2C)n1
How it was run: as §1

encorafenib = compound: COC(=O)N[C@@H](C)CNc1nccc(-c2cn(C(C)C)nc2-c2cc(Cl)cc(NS(C)(=O)=O)c2F)n1 [encorafenib]
How it was run: as §1

[3] = compound: COC(=O)[C@H](CCSC)NC(=O)C1=C(C=C(C=C1)NC[C@H](CS)N)C2=CC=CC=C2
How it was run: as §1

[4] = compound: COC1=CC=C(C=C1)CN2C=CC3=C2C=C(C=C3)C(=O)NO
How it was run: as §1

filanesib = compound: CON(C)C(=O)N1N=C(c2cc(F)ccc2F)S[C@@]1(CCCN)c1ccccc1 [filanesib]
How it was run: as §1

zotarolimus = compound: CO[C@H]1C[C@@H]2CC[C@@H](C)[C@@](O)(O2)C(=O)C(=O)N2CCCC[C@H]2C(=O)O[C@H]([C@H](C)C[C@@H]2CC[C@H](n3cnnn3)[C@H](OC)C2)CC(=O)[C@H](C)/C=C(\C)[C@@H](O)[C@@H](OC)C(=O)[C@H](C)C[C@H](C)/C=C/C=C/C=C/1C [zotarolimus]
How it was run: as §1

idasanutlin = compound: COc1cc(C(=O)O)ccc1NC(=O)[C@@H]1N[C@@H](CC(C)(C)C)[C@](C#N)(c2ccc(Cl)cc2F)[C@H]1c1cccc(Cl)c1F [idasanutlin]
How it was run: as §1

alisertib = compound: COc1cc(Nc2ncc3c(n2)-c2ccc(Cl)cc2C(c2c(F)cccc2OC)=NC3)ccc1C(=O)O [alisertib]
How it was run: as §1

[5] = compound: COc1cc2nc(-c3cc(F)ccc3O)nc(N[C@@H]3CNC[C@H]3C(C)(C)O)c2cc1OC
How it was run: as §1

gefitinib = compound: COc1cc2ncnc(Nc3ccc(F)c(Cl)c3)c2cc1OCCCN1CCOCC1 [gefitinib]
How it was run: as §1

[6] = compound: COc1cccc2cc(-c3nc([C@H]4CC[C@H](C(=O)O)CC4)n4ncnc(N)c34)[nH]c12
How it was run: as §1

lapatinib = compound: CS(=O)(=O)CCNCc1ccc(-c2ccc3ncnc(Nc4ccc(OCc5cccc(F)c5)c(Cl)c4)c3c2)o1 [lapatinib]
How it was run: as §1

pictilisib = compound: CS(=O)(=O)N1CCN(Cc2cc3nc(-c4cccc5[nH]ncc45)nc(N4CCOCC4)c3s2)CC1 [pictilisib]
How it was run: as §1

Measured: log2 fold change

NPC1 (UniProt O15118)
Chain of UniProt O15118 (O15118 whole entry, looked up): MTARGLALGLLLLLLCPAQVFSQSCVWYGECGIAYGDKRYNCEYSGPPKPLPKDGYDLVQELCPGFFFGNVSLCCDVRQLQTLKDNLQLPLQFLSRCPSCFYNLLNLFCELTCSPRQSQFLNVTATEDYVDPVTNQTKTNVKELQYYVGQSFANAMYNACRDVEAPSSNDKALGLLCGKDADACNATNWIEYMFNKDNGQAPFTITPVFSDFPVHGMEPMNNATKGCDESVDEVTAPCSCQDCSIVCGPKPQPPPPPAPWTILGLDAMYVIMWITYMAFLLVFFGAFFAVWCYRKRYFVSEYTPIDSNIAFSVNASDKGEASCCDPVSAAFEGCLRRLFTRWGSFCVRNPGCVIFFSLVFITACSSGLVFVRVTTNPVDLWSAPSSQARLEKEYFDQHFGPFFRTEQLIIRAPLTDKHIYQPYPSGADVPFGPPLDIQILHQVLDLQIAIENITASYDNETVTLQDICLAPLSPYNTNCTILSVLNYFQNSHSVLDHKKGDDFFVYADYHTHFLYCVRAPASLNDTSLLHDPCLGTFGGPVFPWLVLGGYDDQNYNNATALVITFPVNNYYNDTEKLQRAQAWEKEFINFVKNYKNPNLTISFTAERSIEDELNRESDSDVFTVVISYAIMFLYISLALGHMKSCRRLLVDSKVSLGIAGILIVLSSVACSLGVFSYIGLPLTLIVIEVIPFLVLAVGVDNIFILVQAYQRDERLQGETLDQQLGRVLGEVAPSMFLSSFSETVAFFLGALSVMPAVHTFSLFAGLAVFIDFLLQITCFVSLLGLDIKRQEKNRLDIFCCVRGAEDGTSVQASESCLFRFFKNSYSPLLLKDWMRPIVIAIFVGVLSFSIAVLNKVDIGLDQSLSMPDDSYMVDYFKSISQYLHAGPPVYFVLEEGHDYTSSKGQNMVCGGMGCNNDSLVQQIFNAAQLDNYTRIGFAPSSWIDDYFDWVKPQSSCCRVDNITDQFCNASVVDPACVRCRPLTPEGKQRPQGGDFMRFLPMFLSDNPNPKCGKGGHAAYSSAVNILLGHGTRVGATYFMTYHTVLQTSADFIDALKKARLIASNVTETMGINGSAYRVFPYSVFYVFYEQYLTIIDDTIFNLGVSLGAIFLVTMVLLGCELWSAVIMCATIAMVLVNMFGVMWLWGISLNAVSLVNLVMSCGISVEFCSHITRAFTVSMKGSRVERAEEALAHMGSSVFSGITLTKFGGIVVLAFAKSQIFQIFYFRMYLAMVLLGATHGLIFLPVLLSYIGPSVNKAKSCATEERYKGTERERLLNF
inactive: saracatinib 0.077 | sotrastaurin 0.007 | alvocidib 0.041 | Tubastatin A -0.045 | [1] 0.02 | defactinib 0.01 | rucaparib -0.147 | [2] -0.049 | encorafenib -0.012 | [3] -0.006 | [4] 0.04 | filanesib -0.12 | zotarolimus -0.038 | idasanutlin 0.025 | alisertib -0.067 | [5] 0.035 | gefitinib -0.027 | [6] 0.057 | lapatinib 0.026 | pictilisib 0

NMT2 (UniProt O60551)
Chain of UniProt O60551 (O60551 whole entry, looked up): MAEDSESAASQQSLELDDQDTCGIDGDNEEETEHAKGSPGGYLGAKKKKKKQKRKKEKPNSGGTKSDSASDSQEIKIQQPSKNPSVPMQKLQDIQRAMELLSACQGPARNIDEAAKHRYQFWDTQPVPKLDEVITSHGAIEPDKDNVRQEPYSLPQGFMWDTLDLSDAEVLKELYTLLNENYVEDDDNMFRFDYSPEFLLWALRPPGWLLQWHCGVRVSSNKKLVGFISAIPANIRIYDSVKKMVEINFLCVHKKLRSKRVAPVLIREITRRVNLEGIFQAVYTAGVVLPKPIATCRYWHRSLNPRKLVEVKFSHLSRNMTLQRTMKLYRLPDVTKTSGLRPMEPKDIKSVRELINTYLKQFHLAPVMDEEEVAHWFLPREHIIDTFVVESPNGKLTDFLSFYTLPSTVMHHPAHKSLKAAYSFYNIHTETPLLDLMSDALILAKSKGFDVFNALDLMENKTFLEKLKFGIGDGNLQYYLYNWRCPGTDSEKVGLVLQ
inactive: saracatinib -0.031 | sotrastaurin 0.007 | alvocidib -0.021 | Tubastatin A 0.008 | [1] 0.146 | defactinib -0.016 | rucaparib -0.04 | [2] -0.027 | encorafenib 0.02 | [3] 0.023 | [4] -0.064 | filanesib -0.018 | zotarolimus 0.019 | idasanutlin -0.062 | alisertib -0.096 | [5] 0.082 | gefitinib -0.069 | [6] -0.046 | lapatinib -0.047 | pictilisib 0.087

NR2C2 isoform 2 (UniProt P49116)
Chain of UniProt P49116 (P49116 whole entry, looked up): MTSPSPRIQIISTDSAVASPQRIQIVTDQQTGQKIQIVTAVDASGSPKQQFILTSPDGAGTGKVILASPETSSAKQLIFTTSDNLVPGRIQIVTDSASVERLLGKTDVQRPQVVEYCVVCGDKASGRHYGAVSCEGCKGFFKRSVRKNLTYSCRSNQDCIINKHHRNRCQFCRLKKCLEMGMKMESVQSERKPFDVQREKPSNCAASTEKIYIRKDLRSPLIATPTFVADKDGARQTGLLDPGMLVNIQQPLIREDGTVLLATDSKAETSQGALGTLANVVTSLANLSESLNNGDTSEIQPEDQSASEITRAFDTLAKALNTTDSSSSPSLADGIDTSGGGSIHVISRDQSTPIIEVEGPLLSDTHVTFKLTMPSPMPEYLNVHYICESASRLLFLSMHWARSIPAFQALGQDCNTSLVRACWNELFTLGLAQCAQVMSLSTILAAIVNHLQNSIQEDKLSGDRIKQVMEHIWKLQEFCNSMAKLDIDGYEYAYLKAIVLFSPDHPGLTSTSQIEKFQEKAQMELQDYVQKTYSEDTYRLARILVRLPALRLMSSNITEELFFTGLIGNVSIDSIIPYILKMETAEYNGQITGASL
inactive: saracatinib 0.052 | sotrastaurin -0.041 | alvocidib 0.077 | Tubastatin A -0.013 | [1] 0.005 | defactinib 0.001 | rucaparib 0.071 | [2] -0.044 | encorafenib 0.053 | [3] 0.028 | [4] 0.026 | filanesib 0.019 | zotarolimus 0.055 | idasanutlin 0.041 | alisertib -0.173 | [5] 0.028 | gefitinib -0.052 | [6] 0.084 | lapatinib -0.004 | pictilisib 0.019

NUMA1 (UniProt Q14980)
inactive: saracatinib -0.069 | sotrastaurin -0.235 | alvocidib -0.063 | Tubastatin A 0.14 | [1] -0.057 | defactinib -0.017 | rucaparib 0.118 | [2] 0.055 | encorafenib 0.174 | [3] -0.009 | [4] 0.002 | filanesib 0.266 | zotarolimus 0.13 | idasanutlin 0.07 | alisertib -0.088 | [5] -0.223 | gefitinib -0.001 | [6] -0.247 | lapatinib 0.062 | pictilisib 0.021

NDUFA7 (UniProt O95182)
Chain of UniProt O95182 (O95182 whole entry, looked up): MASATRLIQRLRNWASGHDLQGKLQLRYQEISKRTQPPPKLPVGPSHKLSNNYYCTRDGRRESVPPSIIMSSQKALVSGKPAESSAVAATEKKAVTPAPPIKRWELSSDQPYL
inactive: saracatinib -0.037 | sotrastaurin 0.047 | alvocidib -0.01 | Tubastatin A -0.148 | [1] -0.042 | defactinib 0 | rucaparib 0.046 | [2] -0.031 | encorafenib -0.042 | [3] -0.008 | [4] 0.003 | filanesib -0.072 | zotarolimus 0.005 | idasanutlin -0.197 | alisertib -0.042 | [5] -0.147 | gefitinib -0.178 | [6] 0.013 | lapatinib -0.002 | pictilisib -0.007

NCAPG (UniProt Q9BPX3)
Chain of UniProt Q9BPX3 (Q9BPX3 whole entry, looked up): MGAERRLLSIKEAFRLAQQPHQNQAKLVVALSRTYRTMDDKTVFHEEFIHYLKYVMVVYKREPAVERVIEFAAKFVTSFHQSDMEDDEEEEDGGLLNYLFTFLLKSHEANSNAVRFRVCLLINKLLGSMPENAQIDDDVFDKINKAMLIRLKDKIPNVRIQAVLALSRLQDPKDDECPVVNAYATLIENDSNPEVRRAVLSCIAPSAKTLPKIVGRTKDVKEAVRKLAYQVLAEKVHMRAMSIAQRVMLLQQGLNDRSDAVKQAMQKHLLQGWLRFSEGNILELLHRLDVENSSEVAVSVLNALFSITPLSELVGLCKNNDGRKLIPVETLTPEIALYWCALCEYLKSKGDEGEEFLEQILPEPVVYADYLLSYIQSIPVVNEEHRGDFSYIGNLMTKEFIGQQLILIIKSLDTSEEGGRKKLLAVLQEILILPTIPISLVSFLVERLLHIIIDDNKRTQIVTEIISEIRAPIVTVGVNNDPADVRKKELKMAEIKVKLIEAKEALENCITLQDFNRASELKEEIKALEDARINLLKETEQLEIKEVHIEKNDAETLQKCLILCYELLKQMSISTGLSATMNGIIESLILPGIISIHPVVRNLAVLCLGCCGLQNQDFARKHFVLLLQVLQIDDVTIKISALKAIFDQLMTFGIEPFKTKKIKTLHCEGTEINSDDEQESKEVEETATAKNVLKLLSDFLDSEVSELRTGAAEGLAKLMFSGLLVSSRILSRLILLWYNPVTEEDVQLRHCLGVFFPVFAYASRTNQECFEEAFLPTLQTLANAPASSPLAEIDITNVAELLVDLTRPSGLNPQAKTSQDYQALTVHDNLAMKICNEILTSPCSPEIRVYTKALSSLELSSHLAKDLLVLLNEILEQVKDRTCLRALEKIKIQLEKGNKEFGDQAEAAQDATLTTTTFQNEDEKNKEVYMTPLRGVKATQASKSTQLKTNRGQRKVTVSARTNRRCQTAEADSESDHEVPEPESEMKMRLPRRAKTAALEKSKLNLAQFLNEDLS
inactive: saracatinib -0.077 | sotrastaurin -0.122 | alvocidib -0.053 | Tubastatin A 0.026 | [1] 0.106 | defactinib -0.067 | rucaparib 0.078 | [2] -0.004 | encorafenib 0.093 | [3] -0.039 | [4] 0.079 | filanesib -0.018 | zotarolimus 0.054 | idasanutlin -0.064 | alisertib 0.03 | [5] 0.038 | gefitinib 0.022 | [6] -0.116 | lapatinib 0 | pictilisib 0.071

OTUD6B (UniProt Q8N6M0)
Chain of UniProt Q8N6M0 (Q8N6M0 whole entry, looked up): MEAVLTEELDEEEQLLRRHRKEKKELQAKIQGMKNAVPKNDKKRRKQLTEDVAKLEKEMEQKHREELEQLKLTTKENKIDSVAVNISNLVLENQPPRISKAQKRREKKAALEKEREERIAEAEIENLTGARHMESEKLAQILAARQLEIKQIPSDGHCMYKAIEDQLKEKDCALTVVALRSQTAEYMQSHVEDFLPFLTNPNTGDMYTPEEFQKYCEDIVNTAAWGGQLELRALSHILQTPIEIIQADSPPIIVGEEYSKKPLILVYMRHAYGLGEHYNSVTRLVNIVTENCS
inactive: saracatinib -0.009 | sotrastaurin -0.035 | alvocidib -0.147 | Tubastatin A -0.007 | [1] -0.008 | defactinib -0.138 | rucaparib 0.019 | [2] 0.001 | encorafenib 0.122 | [3] -0.055 | [4] 0.016 | filanesib -0.025 | zotarolimus 0.1 | idasanutlin -0.012 | alisertib 0.005 | [5] 0.005 | gefitinib -0.017 | [6] -0.013 | lapatinib -0.028 | pictilisib 0.017

MRPS35 (UniProt P82673)
inactive: saracatinib -0.18 | sotrastaurin -0.033 | alvocidib 0.01 | Tubastatin A 0.078 | [1] -0.022 | defactinib 0.043 | rucaparib 0.071 | [2] 0.062 | encorafenib 0.039 | [3] 0.007 | [4] 0.018 | filanesib 0.024 | zotarolimus 0.051 | idasanutlin -0.168 | alisertib -0.04 | [5] 0.026 | gefitinib -0.054 | [6] -0.13 | lapatinib 0.022 | pictilisib -0.021
